# Test results reported in PubChem BioAssay (NCATS).
# Where “and” joins values, the source holds several entries; their conditions need not be identical. Equal values may be shown once. Inconclusive results are not listed. A call without a number means that no potency is given here. Some compounds were tested as several samples or in several runs, with calls that do not always agree. Calls of active or inactive are those of the source. The call rests on the fitted dose curve; in most records, active means well fitted curve in the direction sought with a large enough effect; inconclusive means small, poorly fitted or top-dose-only effect, or another doubt; inactive means no such curve, though single readings can be large; an effect the other way counts as inactive or inconclusive.
# Columns and labels:
# [1] = qHTS assay to identify small molecule inhibitors of chordoma cells - UCH-1 (AID 1259355); further: nearly all actives have a fitted effect of over 55% in size; further: potency means the concentration at half of the fitted maximal effect; series mostly up to about 46 µM
# In short: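 800 cells/well, overnight attach; compounds pinned at 15 concs, then auranofin/camptothecin/doxorubicin/rubitecan/topotecan combo added; 48hr 37 C, 5% CO2; CellTiter-Glo, 30min RT, luminescence.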
# [2] = qHTS assay to identify small molecule inhibitors of chordoma cells - UCH-2 (AID 1259356); further: series mostly up to about 46 µM
# [3] = P-glycoprotein substrates identified in KB-3-1 adenocarcinoma cell line, qHTS therapeutic library screen (AID 1346986); details: outcome: dose series up to 44.5 µM unless noted; further: nearly all actives have a fitted effect of over 60% in size
# In short: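 Viability read by CellTiter-Glo after 72 h compound exposure in dose-response of KB-3-1 and KB-8-5-11 (P-gp-high) cells. Hits needed AC50 < 10 uM, >50% maximum response and curve class -1.1 to -2.4. Cherry-picks retested ± tariquidar, including pcDNA/MDR-19 HEK-293 pair.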
# [4] = P-glycoprotein substrates identified in KB-8-5-11 adenocarcinoma cell line, qHTS therapeutic library screen (AID 1346987); details: outcome: dose series up to 44.5 µM unless noted; further: nearly all actives have a fitted effect of over 65% in size; further: potency means the concentration at half of the fitted maximal effect
# In short: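 Compounds are pinned in dose-response onto KB-8-5-11 cells (500 cells/well, colchicine-free medium) and left 72 h at 37 degree C. CellTiter-Glo luminescence then yields AC50 values.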
# [5] = Identifying Small Molecule Inhibitors of Pancreatic Cancer Stem Cells (SN12C, Adherent) (AID 1259358);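 further: cell survival measured after 48 h of compound exposure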
# In short: (§1)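 Adherent (2D) versus sphere (3D) formats; spheres generated 14 d in SCM beforehand. Compound transferred by pin tool after 4 h, 48 h incubation, CellTiter-Glo endpoint.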
# [6] = Identifying Small Molecule Inhibitors of Pancreatic Cancer Stem Cells (SN12C, Spheroid) (AID 1259360)
# In short: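 Viability is scored by CellTiter-Glo luminescence 48 h after dosing, expressed as percent activity against vehicle and no-cell references. Spheroid formats rely on cells cultured 14 days in stem cell media beforehand.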
# [7] = Identifying Small Molecule Inhibitors of Pancreatic Cancer Stem Cells (A278, Adherent) (AID 1259361);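 further: viability read after 48 h compound exposure; nearly all actives have a fitted effect of over 35% in size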
# In short: as §1
compound,measurement,setting,value
O=C1N(c2ccccc2)c2ccccc2C1(Cc1ccncc1)Cc1ccncc1,Potency,[1],inactive
same,outcome,[2],inactive
same,outcome,[3],inactive
same,Potency,[4],inactive
C[C@@H]1CC(=O)NN=C1c1ccc(NN=C(C#N)C#N)cc1,Potency,[1],inactive
same,outcome,[2],inactive
same,Potency,[4],inactive
O=C(c1ccc(F)cc1)C1CCN(CCn2c(=O)[nH]c3ccccc3c2=O)CC1,Potency,[1],inactive
same,outcome,[2],inactive
same,Potency,[4],inactive
CCOC(=O)C(C)(C)Oc1ccc(Cl)cc1,Potency,[1],inactive
same,outcome,[2],inactive
same,Potency,[4],inactive
Cc1ccc(C(=O)Nc2ccc(S(=O)(=O)O)c3cc(S(=O)(=O)O)cc(S(=O)(=O)O)c23)cc1NC(=O)c1cccc(NC(=O)Nc2cccc(C(=O)Nc3cc(C(=O)Nc4ccc(S(=O)(=O)O)c5cc(S(=O)(=O)O)cc(S(=O)(=O)O)c45)ccc3C)c2)c1,Potency,[1],inactive
same,outcome,[2],inactive
same,Potency,[4],inactive
CCc1cccc2c3c([nH]c12)C(CC)(CC(=O)O)OCC3 (configuration not stated),Potency,[1],inactive
same,outcome,[2],inactive
same,Potency,[4],inactive
CC(C(=O)O)c1cccc(C(=O)c2ccccc2)c1 (configuration not stated),Potency,[1],inactive
same,outcome,[2],inactive
same,Potency,[4],inactive
Nc1nnc(-c2cccc(Cl)c2Cl)c(N)n1,Potency,[1],inactive
same,outcome,[2],inactive
same,Potency,[4],inactive
NC(=O)NO,Potency,[1],inactive
same,outcome,[2],inactive
same,Potency,[4],inactive and 1.66 µM (active)
COc1ccc(C2CNC(=O)C2)cc1OC1CCCC1 (configuration not stated),Potency,[1],inactive
same,outcome,[2],inactive
same,Potency,[4],inactive
CCOC(=O)c1ncn2c1CN(C)C(=O)c1cc(F)ccc1-2,Potency,[1],inactive
same,outcome,[2],inactive
same,Potency,[4],inactive
NC(=O)OCC(COC(N)=O)c1ccccc1,Potency,[1],inactive
same,outcome,[2],inactive
same,Potency,[4],inactive
COc1ccccc1OCC(O)CN1CCN(CC(=O)Nc2c(C)cccc2C)CC1 (configuration not stated),Potency,[1],inactive
same,outcome,[2],inactive
same,Potency,[4],inactive
CNCCCC12CCC(c3ccccc31)c1ccccc12,Potency,[1],inactive
same,outcome,[2],inactive
same,Potency,[4],20.9 µM (active)
Nc1nc2c(ncn2COC(CO)CO)c(=O)[nH]1,Potency,[1],inactive
same,outcome,[2],inactive
same,Potency,[4],inactive and 16.6 µM (active)
CC(C)NCC(O)c1ccc(O)c(O)c1 (configuration not stated),Potency,[1],inactive
same,outcome,[2],inactive
same,Potency,[4],inactive
CN(C)CCC=C1c2ccccc2C=Cc2ccccc21,Potency,[1],inactive
same,outcome,[2],inactive
same,Potency,[4],inactive
N[C@@H](Cc1c[nH]c2ccc(O)cc12)C(=O)O,Potency,[1],inactive
same,outcome,[2],inactive
same,Potency,[4],inactive
Cn1cnc2c1c(=O)[nH]c(=O)n2C,Potency,[1],inactive
same,outcome,[2],inactive
same,Potency,[4],inactive and 16.6 µM (active)
Cc1cnc(C(=O)NCCc2ccc(S(=O)(=O)NC(=O)NC3CCCCC3)cc2)cn1,Potency,[1],inactive
same,outcome,[2],inactive
same,Potency,[4],inactive
Cc1cn([C@H]2C[C@H](N=[N+]=[N-])[C@@H](CO)O2)c(=O)[nH]c1=O,Potency,[1],inactive
same,outcome,[2],inactive
same,Potency,[4],inactive
O=c1c(-c2ccc(O)cc2)coc2cc(O)cc(O)c12,Potency,[1],inactive
same,outcome,[3],inactive
same,Potency,[4],inactive
CC(C)Cc1ccc(C(C)C(=O)O)cc1 (configuration not stated),Potency,[1],inactive
same,outcome,[2],inactive
same,Potency,[4],inactive
O=C(C1CCCCC1)N1CC(=O)N2CCc3ccccc3C2C1 (configuration not stated),Potency,[1],inactive
same,outcome,[2],inactive
same,Potency,[4],inactive
Clc1ccccc1C(c1ccccc1)(c1ccccc1)n1ccnc1,Potency,[1],inactive
same,outcome,[2],inactive
same,Potency,[4],9.88 µM (active)
NC12CC3CC(CC(C3)C1)C2,Potency,[1],inactive
same,outcome,[2],inactive
same,Potency,[4],inactive
CC[N+](CC)(CC)CCOc1cccc(OCC[N+](CC)(CC)CC)c1OCC[N+](CC)(CC)CC,Potency,[1],inactive
same,outcome,[2],inactive
same,Potency,[4],inactive
CCOC(=O)Nc1ccc(NCc2ccc(F)cc2)nc1N,Potency,[1],inactive
same,outcome,[2],inactive
same,Potency,[4],inactive
O=C1Cc2cc(CCN3CCN(c4nsc5ccccc45)CC3)c(Cl)cc2N1,Potency,[1],inactive
same,outcome,[2],inactive
same,Potency,[4],inactive
COc1ccccc1OCCNCC(O)COc1cccc2[nH]c3ccccc3c12 (configuration not stated),Potency,[1],inactive
same,outcome,[2],inactive
same,Potency,[4],inactive
NCCS(=O)(=O)O,Potency,[1],inactive
same,outcome,[2],inactive
same,Potency,[4],inactive
COc1cc2nc(N3CCN(C(=O)C4COc5ccccc5O4)CC3)nc(N)c2cc1OC (configuration not stated),Potency,[1],inactive
same,outcome,[2],inactive
same,Potency,[4],inactive
CC(C)C(=O)Nc1ccc([N+](=O)[O-])c(C(F)(F)F)c1,Potency,[1],inactive
same,outcome,[2],inactive
same,Potency,[4],inactive
C[C@](N)(Cc1ccc(O)c(O)c1)C(=O)O,Potency,[1],inactive
same,outcome,[2],inactive
same,Potency,[4],inactive
O=C(CCCN1CCC(O)(c2ccc(Cl)cc2)CC1)c1ccc(F)cc1,Potency,[1],inactive
same,outcome,[2],inactive
same,Potency,[4],18.4 µM (active)
OCCN1CCN(CCCN2c3ccccc3Sc3ccc(C(F)(F)F)cc32)CC1,Potency,[1],31.6 µM (active)
COc1ccc(CCN(C)CCCC(C#N)(c2ccc(OC)c(OC)c2)C(C)C)cc1OC (configuration not stated),Potency,[5],inactive
same,outcome,[6],inactive
same,IC50 (viability decrease),[7],inactive
Nc1ccn([C@H]2CC[C@@H](CO)O2)c(=O)n1,outcome,[3],inactive
CN(C)CCOC(c1ccccc1)c1ccccc1,outcome,[3],inactive
